According to PubChem BioAssay:
The source made the active and inactive calls. Unless noted, how the calls were made is not given here.

Assays:
[1] = resazurin metabolic signal in HepG2 cells – cell-based, resazurin fluorescence, 24 h, PK04 Diversity Set, profiling panel (AID 1172); settings: HepG2 viability, higher = more signal
[2] = budding yeast growth changes without added modifier – OD600, strain BY4716, 24 h, basal condition, primary screen (AID 1173); settings: S. cerevisiae BY4716 growth, OD600, 24 h; higher = more signal, called active from +8 up or from −8 down
[3] = viability profiling in MM1S myeloma cells – cell-based, resazurin fluorescence, basal, 24 h, PK04 Diversity Set, profiling panel (AID 1174); settings: higher = more signal, called active from +8 up or from −8 down;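 further: MM1S multiple myeloma cell line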
[4] = biological target: Dihydroorotate dehydrogenase (quinone), mitochondrial (Plasmodium falciparum (isolate 3D7)) (UniProt Q08210); experiment: inhibition of P. falciparum DHODH – biochemical, C-terminal His tag, absorbance 600 nm, primary screen (AID 1175); settings: PfDHODH enzyme, DCIP absorbance 600 nm; higher = more signal, called active from +8 up or from −8 down;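 further: recombinant parasite enzyme with a five histidine tag at its C terminus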
Dihydroorotate dehydrogenase (quinone), mitochondrial (Plasmodium falciparum (isolate 3D7)), sequence (Q08210 whole entry, looked up): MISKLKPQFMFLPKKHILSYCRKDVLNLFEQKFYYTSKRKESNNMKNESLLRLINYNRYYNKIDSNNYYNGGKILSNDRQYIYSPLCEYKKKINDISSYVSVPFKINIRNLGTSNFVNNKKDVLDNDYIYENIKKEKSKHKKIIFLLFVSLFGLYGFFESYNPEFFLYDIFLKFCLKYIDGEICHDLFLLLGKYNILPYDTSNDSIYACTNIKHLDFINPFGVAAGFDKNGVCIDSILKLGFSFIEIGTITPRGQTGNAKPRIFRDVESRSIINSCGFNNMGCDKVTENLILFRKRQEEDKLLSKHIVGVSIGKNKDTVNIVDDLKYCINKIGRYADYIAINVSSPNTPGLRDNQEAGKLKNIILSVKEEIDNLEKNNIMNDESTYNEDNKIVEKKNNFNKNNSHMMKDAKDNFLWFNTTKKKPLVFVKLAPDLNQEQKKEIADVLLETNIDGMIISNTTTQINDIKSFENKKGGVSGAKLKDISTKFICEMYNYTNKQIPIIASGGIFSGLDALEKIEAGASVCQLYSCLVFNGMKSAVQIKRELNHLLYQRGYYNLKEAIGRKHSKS

[5] = inhibition of PAO1 biofilm formation – strain PAO1, LB-PBS medium, absorbance 600 nm, primary screen (AID 1176); settings: P. aeruginosa PAO1 growth/biofilm, A600, 12 h; higher = more signal
[6] = growth modulation of vineyard yeast isolate – strain RM11-1a, OD600, basal, 24 h, primary screen (AID 1177);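 further: cultures grown under basal conditions with no added stressor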; settings: S. cerevisiae RM11-1a growth, OD600, 24 h; higher = more signal, called active from +8 up or from −8 down
[7] = growth of efflux-deficient E. coli DRC39 – strain DRC39, OD650, 24 h, E. coli filamentation inducers, primary screen (AID 1178);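 further: growth measured as culture turbidity by optical density at 650 nm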; settings: E. coli DRC39 acrAB, higher = more signal, called active from +8 up or from −8 down
[8] = growth of efflux-deficient E. coli DRC39 – strain DRC39, OD650, 48 h, E. coli filamentation inducers, primary screen (AID 1179);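 further: screen aims at cell division blockers that make cells filament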; settings: E. coli DRC39 delta-acrAB growth, higher = more signal, called active from +8 up or from −8 down
[9] = viability profiling in RPMI8226 myeloma cells – cell-based, resazurin fluorescence, basal, 24 h, PK04 Diversity Set, profiling panel (AID 1180); settings: higher = more signal;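 further: RPMI8826 multiple myeloma cell line at 5000 cells per well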
[10] = biological target: E3 ubiquitin-protein ligase XIAP (Homo sapiens) (UniProt P98170); experiment: small molecules binding XIAP protein – biophysical, small-molecule microarray, fluorescence 635 nm, primary screen (AID 1181); settings: higher = more signal;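 further: score merges 667 nm emission and signal to noise over triplicate slides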
E3 ubiquitin-protein ligase XIAP (Homo sapiens), sequence (P98170 whole entry, looked up, the tested form may be a part): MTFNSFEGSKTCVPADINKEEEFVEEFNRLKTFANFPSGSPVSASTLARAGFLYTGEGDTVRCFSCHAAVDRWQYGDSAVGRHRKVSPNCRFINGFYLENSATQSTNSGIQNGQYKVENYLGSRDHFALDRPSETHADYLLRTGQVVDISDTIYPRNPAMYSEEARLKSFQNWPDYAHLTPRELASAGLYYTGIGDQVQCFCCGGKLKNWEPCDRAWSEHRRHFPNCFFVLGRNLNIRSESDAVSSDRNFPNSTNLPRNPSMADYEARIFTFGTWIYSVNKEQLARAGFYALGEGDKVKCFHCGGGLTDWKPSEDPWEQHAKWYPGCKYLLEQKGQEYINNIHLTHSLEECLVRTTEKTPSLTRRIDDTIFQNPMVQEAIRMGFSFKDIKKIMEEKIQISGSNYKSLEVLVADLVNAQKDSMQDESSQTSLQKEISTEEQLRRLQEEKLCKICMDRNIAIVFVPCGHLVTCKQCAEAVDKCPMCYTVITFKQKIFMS

[11] = tested on: XIP peptide (Xip251-270) binding; experiment: XIP fragment 251-270 binding compounds – biochemical, small-molecule microarray, fluorescence 635/667 nm, 0.1 µg/mL protein, primary screen (AID 1182); settings: fluorescent protein binding, 635 nm, higher = more signal, called active from +8 up or from −8 down
XIP peptide (Xip251-270) = experiment: compounds binding XIP fragment 251-270 – biochemical, small-molecule microarray, fluorescence 635/667 nm, 0.5 µg/mL protein, primary screen (AID 1183); settings: fluorescence 635 nm, higher = more signal
[12] = blood-stage malaria parasite viability loss – strain 3D7, DAPI fluorescence, 100 nL, primary screen (AID 1184);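 further: parasites grown inside human red blood cells in medium with human serum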; settings: P. falciparum 3D7 growth, 3 d, higher = more signal
[13] = biological target: Homeobox protein Hox-A13 (Mus musculus) (UniProt Q62424); experiment: disruptors of Hoxa13 oligonucleotide interaction – biochemical, fluorescence polarization, labeled oligonucleotide, primary screen (AID 1185); settings: Hoxa13:DNA binding, 15 min, higher = more signal, called active from +8 up or from −8 down
Homeobox protein Hox-A13 (Mus musculus), sequence (Q62424 whole entry, looked up): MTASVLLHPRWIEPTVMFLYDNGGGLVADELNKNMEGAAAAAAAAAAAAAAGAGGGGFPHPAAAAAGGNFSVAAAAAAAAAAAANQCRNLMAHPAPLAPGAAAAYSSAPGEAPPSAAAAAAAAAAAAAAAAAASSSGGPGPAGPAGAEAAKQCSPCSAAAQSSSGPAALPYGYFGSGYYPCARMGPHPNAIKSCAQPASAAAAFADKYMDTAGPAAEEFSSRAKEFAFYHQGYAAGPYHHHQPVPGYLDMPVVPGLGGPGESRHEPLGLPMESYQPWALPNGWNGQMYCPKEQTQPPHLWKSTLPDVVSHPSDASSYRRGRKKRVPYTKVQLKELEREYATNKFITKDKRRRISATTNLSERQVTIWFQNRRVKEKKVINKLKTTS

[14] = blockers of DNA damage checkpoint Chk1 activation – imaging, HeLa, hydroxyurea, phospho-Chk1 antibody, percent positive cells, primary screen (AID 1186); settings: hydroxyurea-induced phospho-Chk1 immunofluorescence imaging, higher = more signal
[15] = blockers of DNA damage checkpoint Chk1 activation – imaging, HeLa, hydroxyurea, phospho-Chk1 nuclear intensity, primary screen (AID 1187); settings: hydroxyurea-induced phospho-Chk1 immunofluorescence imaging, higher = more signal

Compound | z-score [1] | z-score [2] | z-score [3] | composite z-score [4] | z-score [5] | z-score [6] | z-score [7] | z-score [8] | z-score [9] | composite z-score [10] | composite z-score [11] | composite z-score (XIP peptide (Xip251-270)) | z-score [12] | z-score [13] | z-score [14] | z-score [15]
Cc1ccc(C2CC=C(C(=O)O)CN2S(=O)(=O)c2ccc(C)cc2)cc1 (stereo not drawn) | -0.719 | -0.0489 (inactive) | -0.955 (inactive) | 1.23 (inactive) | 0.396 (inactive) | 0.603 (inactive) | -0.799 (inactive) | -1.52 (inactive) | -1.54 | -0.102 | 0.911 (inactive) | 0.912 | -1.2 | -4.53 (inactive) | -0.185 (inactive) | -0.999 (inactive)
C=C(/C(=C/C[C@H](OC(=O)c1ccncc1)c1ccc(OCCO)cc1)c1cnc2ccccc2c1)C(C)C | 0.145 | -0.753 (inactive) | -0.777 (inactive) | -2.73 (inactive) | 0.85 (inactive) | 0.0942 (inactive) | -1.05 (inactive) | -1.02 (inactive) | 0.0076 | 0.13 | 0.782 (inactive) | 0.528 | -2.84 | -3.29 (inactive) | 0.118 (inactive) | -0.0461 (inactive)
COCCCNC(=O)[C@@]1(CCS(=O)(=O)c2ccccc2)N=C(c2ccc(OCCCO)cc2)O[C@H]1c1ccccc1 | 1.62 | -0.44 (inactive) | 0.745 (inactive) | 0.514 (inactive) | 0.0963 (inactive) | -0.287 (inactive) | 1.34 (inactive) | 0.953 (inactive) | 0.806 | 0.14 | 1.3 (inactive) | 0.875 | -1.62 | -6.18 (inactive) | -0.213 (inactive) | -0.2 (inactive)
COC(=O)[C@@H]1N=C(c2ccc(OCCCO)cc2)O[C@@H]1c1ccccc1N=[N+]=[N-] | 1.92 | -4.88 (inactive) | 0.856 (inactive) | 0.458 (inactive) | 1.2 (inactive) | -0.82 (inactive) | 2.09 (inactive) | 0.995 (inactive) | 0.0154 | 0.267 | 0.82 (inactive) | 0.806 | -1.43 | -3.65 (inactive) | -0.292 (inactive) | -0.269 (inactive)
CN(C)CCCNC(=O)[C@@H]1c2ccccc2C(=O)N(Cc2ccccc2)[C@H]1c1ccc(CO)cc1 | -0.309 | 0.0396 (inactive) | 0.499 (inactive) | -0.303 (inactive) | -0.233 (inactive) | 0.075 (inactive) | -0.0194 (inactive) | -0.136 (inactive) | 0.791 | -0.0926 | 0.0257 (inactive) | -0.32 | 0.0535 | 0.86 (inactive) | 0.242 (inactive) | 0.372 (inactive)
COC(=O)c1c(CC[C@@H](CO)NC(=O)N[C@H](Cc2ccccc2)Cn2cc(-c3ccccc3N)nn2)oc(C(C)=O)c1C(=O)OC | -0.601 | -1.2 (inactive) | 0.505 (inactive) | -0.433 (inactive) | -0.109 (inactive) | -0.053 (inactive) | 1.18 (inactive) | 0.561 (inactive) | 0.336 | -0.127 | 0.0074 (inactive) | 0.0678 | -1.29 | -5.26 (inactive) | -0.125 (inactive) | 0.189 (inactive)
COC(=O)[C@@]1(Cc2ccccc2)[C@H]2c3cc(C(=O)N4CCCC4)n(Cc4ccccn4)c3C[C@H]2CN1C(=O)c1ccccc1 | -1.17 | 1.32 (inactive) | -1.45 (inactive) | 0.553 (inactive) | 1.79 (inactive) | 0.957 (inactive) | -0.452 (inactive) | -0.551 (inactive) | -2.32 | 0.0737 | 0.766 (inactive) | 0.91 | -1.5 | -6.05 (inactive) | -0.161 (inactive) | -0.295 (inactive)
[N-]=[N+]=NCc1ccccc1[C@@H]1OC(c2ccc(OCCCO)cc2)=N[C@]1(Cc1ccccc1)C(=O)N1CCOCC1 | -0.85 | -0.833 (inactive) | -1.15 (inactive) | -0.0859 (inactive) | -0.208 (inactive) | 0.165 (inactive) | 0.559 (inactive) | 0.917 (inactive) | -0.425 | 0.113 | 0.713 (inactive) | 0.841 | -2.33 | -4.99 (inactive) | -0.449 (inactive) | -1.03 (inactive)
CN1C(=O)C2C=CC(C(O)c3ccc(I)cc3)N(NC(=O)OC(C)(C)C)C2C1=O (stereo not drawn) | -1.11 | 0.9 (inactive) | -0.694 (inactive) | 0.0247 (inactive) | 0.53 (inactive) | 0.983 (inactive) | -0.446 (inactive) | -0.18 (inactive) | -0.639 | 0.308 | 0.0031 (inactive) | 0.575 | -0.711 | -2.75 (inactive) | 0.256 (inactive) | 0.078 (inactive)
CC(C)NC(=O)[C@@]1(c2ccc([N+](=O)[O-])cc2)CC(=O)N(CC23CC4CC(CC(C4)C2)C3)[C@@H]1c1ccc(CO)cc1I | -3.37 | -0.722 (inactive) | -4.2 (inactive) | -0.304 (inactive) | 0.761 (inactive) | 0.835 (inactive) | -0.398 (inactive) | -0.226 (inactive) | -4.86 | 0.0178 | 0.805 (inactive) | 0.704 | -0.705 | -3.26 (inactive) | -0.122 (inactive) | 1.16 (inactive)
COCCOC(=O)N1C(=O)[C@@]2(c3cc(C#CC4(O)CCCCCC4)ccc31)[C@H](c1ccc(OCCO)cc1)N1[C@H](c3ccccc3)[C@H](c3ccccc3)OC(=O)[C@H]1[C@@H]2C(=O)NC[C@H](O)c1ccccc1 | -0.259 | 0.685 (inactive) | -0.596 (inactive) | 1.74 (inactive) | 1.91 (inactive) | 2.62 (inactive) | 0.393 (inactive) | 0.0869 (inactive) | 0.406 | -0.16 | 0.437 (inactive) | 0.723 | -2.27 | 2.7 (inactive) | 0.0412 (inactive) | 0.0764 (inactive)
COc1ccccc1CN1C(=O)c2ccccc2[C@@]2(Cc3ccccc3N(C(C)C)C2=O)[C@@H]1c1ccc(CO)cc1 | -0.643 | 0.439 (inactive) | -0.647 (inactive) | -3.28 (inactive) | 0.376 (inactive) | -1.56 (inactive) | 0.549 (inactive) | 1.14 (inactive) | -0.457 | 0.161 | 0.496 (inactive) | 0.854 | 0.559 | -0.215 (inactive) | -0.014 (inactive) | 0.36 (inactive)
CS(=O)(=O)CCOC(=O)C1=CC(CCCO)=CC(c2cccs2)N(Cc2cccc(OC(F)(F)F)c2)C=C1C(=O)OCCS(C)(=O)=O (stereo not drawn) | -0.746 | -3.44 (inactive) | -1.21 (inactive) | -0.407 (inactive) | 1.52 (inactive) | 0.0788 (inactive) | 0.596 (inactive) | -0.0926 (inactive) | -0.96 | -0.268 | 1.17 (inactive) | -0.0502 | -2.99 | -4.22 (inactive) | 0.724 (inactive) | 0.918 (inactive)
COc1ccc(CCNC(=O)[C@@H]2c3ccccc3C(=O)N(c3ccc(C)cn3)[C@H]2c2ccc(CO)cc2)cc1 | 0.594 | -0.742 (inactive) | -0.806 (inactive) | -0.204 (inactive) | 0.525 (inactive) | -0.195 (inactive) | 0.0636 (inactive) | -0.113 (inactive) | 1 | -0.267 | -1.02 (inactive) | 0.843 | -0.183 | -1.78 (inactive) | 0.274 (inactive) | 0.259 (inactive)
COc1ccc([Si](C)(C)[C@H]2[C@H](CCO)O[C@@]3(C(=O)N(Cc4cccc(NC(=O)[C@H](C)O)c4)c4ccccc43)[C@@H]2C)cc1 | -5.76 | -0.321 (inactive) | -9.08 (active) | 1.35 (inactive) | 1.19 (inactive) | 4.03 (inactive) | 1.7 (inactive) | 1.14 (inactive) | -6.16 | 0.131 | -0.201 (inactive) | 0.618 | -2.74 | -6.16 (inactive) | -1.95 (inactive) | -0.667 (inactive)
CCOc1ccc(N2C(=O)/C(=C/C=C/c3ccccc3OC)S(=O)(=O)C2c2cccc([N+](=O)[O-])c2)cc1 (stereo not drawn) | 1.28 | -1.52 (inactive) | -2.33 (inactive) | -1.74 (inactive) | 1.07 (inactive) | -1.44 (inactive) | 0.777 (inactive) | 0.765 (inactive) | -0.548 | 0.0264 | -0.735 (inactive) | -0.299 | 0.418 | 1.37 (inactive) | -0.322 (inactive) | -0.16 (inactive)
CCCC[C@@H]1C[C@H]1[C@@H](NS(=O)(=O)c1cccc2cccnc12)c1ccc(-c2ccccc2)cc1 | -0.279 | 0.444 (inactive) | -0.251 (inactive) | -0.151 (inactive) | 0.411 (inactive) | 0.269 (inactive) | -0.366 (inactive) | -0.166 (inactive) | -0.611 | -0.0559 | -0.111 (inactive) | -0.239 | -0.299 | -0.507 (inactive) | -0.121 (inactive) | 0.189 (inactive)
CCCNC(=O)[C@@H]1c2ccccc2C(=O)N(Cc2ccccc2Cl)[C@H]1c1ccc(CO)cc1 | 1.44 | -0.768 (inactive) | 0.496 (inactive) | -0.227 (inactive) | -0.217 (inactive) | 0.251 (inactive) | 0.812 (inactive) | 0.829 (inactive) | 1.45 | -0.078 | -0.101 (inactive) | 0.799 | -0.994 | -2.59 (inactive) | -0.258 (inactive) | -0.142 (inactive)
